Inconclusive results are not listed. Calls of active or inactive are those of the source. Rule for the calls: active = hit-call score of the fitted dose curve at least 0.9, where 1 is the maximum; inconclusive = response in the unintended direction; inactive = score below 0.9.

A short description of assay [1]: TOX21_p53_BLA_p2_viability: Viability Assessment in the Tox21 HCT-116 p53 Agonism Beta-lactamase Assay, Phase 2 (AID 2283591).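 Note: compound exposure lasted 16 h at 37 °C; actives lower the ATP signal meaning cytotoxicity.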 In a few lines: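 Cytotoxicity readout: CellTiter-Glo ATP luminescence, 30 min at room temperature, after the beta-lactamase read. Cells were HCT116 exposed 16 h at 37C to compounds pin-transferred at 217-fold dilution from DMSO stocks.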

Assay [2] has as its target Cellular tumor antigen p53 (Homo sapiens) (UniProt P04637). Nature of the assay: TOX21_p53_BLA_p3_ratio: Tox21 HCT-116 p53 Agonism Beta-lactamase Assay, Ratio, Phase 3 (AID 2283596). A digest of the protocol:
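Cells were seeded at 4000/well, rested 5 h at 37C, then dosed with DMSO compound solutions (217-fold dilution) for 16 h. CCF4-AM substrate was loaded for 2 h at room temperature, and the 460/530 nm emission ratio was fitted for gain of signal versus DMSO.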

The nature of assay [3]: TOX21_p53_BLA_p4_viability: Viability Assessment in the Tox21 HCT-116 p53 Agonism Beta-lactamase Assay, Phase 4 (AID 2283597).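 Note: hits lower the luminescence signal meaning cytotoxicity.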 A digest of the protocol: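 Cytotoxicity as reduced cellular ATP (CellTiter-Glo luminescence, 30 min room temperature), measured in the same wells following the CCF4 FRET p53 reading. Human HCT-116 cells received compounds in DMSO (217-fold dilution) for 16 h.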

In assay [4] the target is Cellular tumor antigen p53 (Homo sapiens) (UniProt P04637). Nature of the assay: TOX21_p53_BLA_p5_ratio: Tox21 HCT-116 p53 Agonism Beta-lactamase Assay, Ratio, Phase 5 (AID 2283599). A digest of the protocol:
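Beta-lactamase reporter ratio (blue 460 nm over green 530 nm, 405 nm excitation) after 2 h CCF4-AM loading, in HCT-116 cells exposed 16 h at 37 C to compounds pinned at 217-fold dilution. Increases relative to DMSO baseline scored.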

Assay [5] is described as follows: TOX21_p53_BLA_p5_viability: Viability Assessment in the Tox21 HCT-116 p53 Agonism Beta-lactamase Assay, Phase 5 (AID 2283600). In a few lines:
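Viability came from CellTiter-Glo ATP luminescence, read after 30 min at room temperature. Before this, HCT-116 p53-bla cells (4000/well) had 16 hours of compound exposure at 37C, with DMSO stocks diluted 217-fold on transfer.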

The target of assay [6] is Cellular tumor antigen p53 (Homo sapiens) (UniProt P04637). Nature of the assay: TOX21_p53_BLA_p4_ratio: Tox21 HCT-116 p53 Agonism Beta-lactamase Assay, Ratio, Phase 4 (AID 2283601). A digest of the protocol: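 Signal is the blue/green (460nm/530nm) ratio of cleaved versus uncleaved CCF4-AM substrate, read after 2 h substrate loading. Cells were HCT116 carrying the p53-responsive beta-lactamase reporter, dosed 16 h at 37C, 5% CO2; CellTiter-Glo measured in parallel.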
Sequence of Cellular tumor antigen p53 (Homo sapiens) (P04637 whole entry, looked up): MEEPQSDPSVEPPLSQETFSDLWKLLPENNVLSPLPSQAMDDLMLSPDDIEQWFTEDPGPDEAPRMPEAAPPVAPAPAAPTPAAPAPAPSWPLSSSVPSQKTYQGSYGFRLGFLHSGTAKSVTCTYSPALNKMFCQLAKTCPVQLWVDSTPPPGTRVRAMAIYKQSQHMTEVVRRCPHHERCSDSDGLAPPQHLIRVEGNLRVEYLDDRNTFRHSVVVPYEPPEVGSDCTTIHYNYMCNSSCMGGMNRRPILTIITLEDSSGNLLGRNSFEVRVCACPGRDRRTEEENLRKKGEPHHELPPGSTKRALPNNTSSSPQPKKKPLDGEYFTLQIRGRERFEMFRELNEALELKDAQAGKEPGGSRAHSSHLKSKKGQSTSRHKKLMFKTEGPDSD

Broadly, the AC50 is the concentration at which the activity in the assay is half-maximal. As for `O=C(O)Cn1c(C(=O)Nc2nc(-c3ccccc3Cl)cs2)cc2ccccc21`, the result in assay [1], in assay [2] and in assay [6] was inactive. For the same molecule, the half-maximal activity concentration (AC50) in assay [3] was 38.9 µM (active); in assay [4], 37.1 µM (active); in assay [5], 40.7 µM (active).
Take `OCCCCCCO`: the result in assay [1], in assay [2], in assay [3], in assay [4] and in assay [5] was inactive.
With `COc1ccc(Br)c(C)c1`, the call in assay [1], in assay [2] and in assay [3] was inactive.
Take `CCOC(=O)[C@H](CCc1ccccc1)N[C@@H](C)C(=O)N1C(=O)N(C)C[C@H]1C(=O)O`: the molecule was called inactive in assay [1], in assay [2], in assay [3], in assay [4] and in assay [5].
For the molecule `C1COC1`, the outcome in assay [1], in assay [2], in assay [3], in assay [4] and in assay [5] was inactive.
Take `CCN(O)CC`: the call in assay [1], in assay [2], in assay [3], in assay [4], in assay [5] and in assay [6] was inactive.
For `Cc1nc2n(c(=O)c1CCN1CCC(c3noc4cc(F)ccc34)CC1)CCC[C@H]2O`, the molecule was called inactive in assay [1], in assay [2], in assay [3], in assay [4], in assay [5] and in assay [6].
Turning to `O=c1[nH]c2ccc(Cl)cc2o1`, the molecule was classed as inactive in assay [1], in assay [2], in assay [3], in assay [4], in assay [5] and in assay [6].
Take `CC(=C(CCOC(=O)C(C)C)SSC(CCOC(=O)C(C)C)=C(C)N(C=O)Cc1cnc(C)nc1N)N(C=O)Cc1cnc(C)nc1N`: the result in assay [1], in assay [2], in assay [3], in assay [4], in assay [5] and in assay [6] was inactive.
In the case of `CN1CCCN=C1/C=C/c1cccs1`, the molecule was called inactive in assay [1], in assay [2] and in assay [3].
Regarding `O=C1c2ccccc2-c2ccccc21`, the molecule was called inactive in assay [1], in assay [2], in assay [3] and in assay [4].
On to `CC(=O)C1CCCCC1=O` (stereo unspecified), for which the molecule was called inactive in assay [1] and in assay [2].
`Nc1ncnc2c1ncn2[C@H]1CC[C@@H](CO)O1`: the result in assay [1], in assay [2], in assay [3], in assay [4] and in assay [5] was inactive.
As to `COc1ccc(CCNC[C@H](O)c2ccc(O)cc2)cc1OC`, the result in assay [1], in assay [2], in assay [3], in assay [4], in assay [5] and in assay [6] was inactive.
For the molecule `CC(=O)c1ccc2c(c1)N(CCCN(C)C)c1ccccc1S2`, the molecule was called inactive in assay [1], in assay [2], in assay [3] and in assay [4].
Turning to `Cc1cc(C(=O)O)ccc1[N+](=O)[O-]`, the outcome in assay [1], in assay [2], in assay [3] and in assay [4] was inactive.
As for `Nc1nc(/C(=C/CC(=O)O)C(=O)N[C@@H]2C(=O)N3C(C(=O)O)=CCS[C@H]23)cs1`, the molecule was classed as inactive in assay [1], in assay [2], in assay [3] and in assay [4].
For the molecule `Nc1ccc(Oc2ccc(Cl)cc2)cc1`, the result in assay [1], in assay [2], in assay [3], in assay [4], in assay [5] and in assay [6] was inactive.
Take `Cc1ccc2c(c1)c1c3n2CCNC3CCC1` (stereo unspecified): the outcome in assay [1], in assay [2], in assay [3] and in assay [4] was inactive.
`CCCCN1C=CN(C)C1`: the molecule was classed as inactive in assay [1], in assay [2], in assay [3], in assay [4] and in assay [5].
Consider `ClC/C=C/CCl`, for which the outcome in assay [1], in assay [2], in assay [3], in assay [4] and in assay [5] was inactive.
With `COc1c(O)cc2c(c1O)[C@@H]1O[C@H](CO)[C@@H](O)[C@H](O)[C@H]1OC2=O`, the outcome in assay [1], in assay [2], in assay [4] and in assay [6] was inactive.
On to `O=C(Nc1cccc2c(=O)cc(-c3nn[nH]n3)oc12)c1ccc(OCCCCc2ccccc2)cc1`, for which the molecule was called inactive in assay [1], in assay [2], in assay [3] and in assay [5].
Consider `CC(O)CO` (stereo unspecified) (tested in a mixture with another compound), for which the molecule was called inactive in assay [1], in assay [2], in assay [3] and in assay [6].
Regarding `CN(C)CCCN1c2ccccc2C(C)(C)c2ccccc21`, the call in assay [1], in assay [2] and in assay [4] was inactive.
For the molecule `Cc1ccc(=O)n(-c2ccccc2)c1`, the result in assay [1], in assay [2], in assay [3] and in assay [6] was inactive.
Regarding `O=C1OC(CN2CCOCC2)CN1N=Cc1ccc([N+](=O)[O-])o1` (stereo unspecified), the molecule was classed as inactive in assay [1], in assay [2], in assay [4], in assay [5] and in assay [6].
In the case of `Cc1c(I)c(=O)n(-c2ccccc2)n1C`, the result in assay [1], in assay [2], in assay [4], in assay [5] and in assay [6] was inactive.
Consider `O=C(O)COc1ccc2ccccc2c1`, for which the molecule was classed as inactive in assay [1], in assay [2], in assay [4], in assay [5] and in assay [6].
On to `CC(C)CCCC(C)NC(C)C` (stereo unspecified), for which the call in assay [1], in assay [2] and in assay [4] was inactive.
On to `CC=CC1=C(C(=O)O)N2C(=O)[C@@H](NC(=O)[C@H](N)c3ccc(O)cc3)[C@H]2SC1`, for which the result in assay [1], in assay [2], in assay [4], in assay [5] and in assay [6] was inactive.
As to `CC[N+](CC)(CC)CCOc1cccc(OCC[N+](CC)(CC)CC)c1OCC[N+](CC)(CC)CC`, the result in assay [1], in assay [2], in assay [3], in assay [4] and in assay [6] was inactive.
In the case of `C[C@H](O)CN(C)C`, the molecule was classed as inactive in assay [1], in assay [2], in assay [4] and in assay [6].
`O=C1OC(=O)c2ccccc21`: the call in assay [1], in assay [2], in assay [3], in assay [5] and in assay [6] was inactive.
As for `CN1C(=O)C[C@@H](C(=O)N[C@@H](Cc2cnc[nH]2)C(=O)N2CCC[C@H]2C(N)=O)NC1=O`, the result in assay [1], in assay [2], in assay [4], in assay [5] and in assay [6] was inactive.

Values taken from PubChem BioAssay (EPA / NIEHS).
